# This is a sample that favours compounds with a hit; in the whole collection about 2.8% have one here.
# PAFAH2 inh = PAFAH2 (human) inhibition; recombinant PAFAH2, FP-rhodamine activity probe, fluorescence polarization; actives 0.99% (n = 340,000); Q99487; inhibition, % at 3.39 µM; AID 492956;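 active = inhibition above the mean over all tested compounds plus 3 SD, cut at about 30% in these data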;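 also: inhibitors block probe labeling of enzyme so polarization drops; 0% = enzyme with DMSO and 100% = wells lacking PAFAH2 protein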
# pPAFAH inh = pPAFAH (human) enzyme inhibition | recombinant pPAFAH, FP-rhodamine probe fluorescence polarization | inhibition, % at 3.39 µM | actives 1.5% (n = 330,000);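 active = inhibition above the mean inhibition across the screen plus 3 SD, cut at about 25% in these data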;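 also: inhibitors block binding of the rhodamine activity-based probe so polarization drops; 0% = enzyme with DMSO and 100% = wells lacking pPAFAH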
# PME-1 inh = PME-1 (human) inhibition. Q9Y570. recombinant PME-1, FP-Rh probe fluorescence polarization. inhibition, % at 5.9 µM. actives 0.53% (n = 320,000);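 active = inhibition above the campaign mean of all compounds plus 3 SD, cut at about 26% in these data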;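 also: competitive labeling of PME-1 active site by serine hydrolase directed probe; 0% = PME-1 with DMSO and 100% = wells lacking PME-1 enzyme; inhibitors block probe labeling so polarization falls and inhibition rises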
# Target sequence (Q9Y570 whole entry, looked up): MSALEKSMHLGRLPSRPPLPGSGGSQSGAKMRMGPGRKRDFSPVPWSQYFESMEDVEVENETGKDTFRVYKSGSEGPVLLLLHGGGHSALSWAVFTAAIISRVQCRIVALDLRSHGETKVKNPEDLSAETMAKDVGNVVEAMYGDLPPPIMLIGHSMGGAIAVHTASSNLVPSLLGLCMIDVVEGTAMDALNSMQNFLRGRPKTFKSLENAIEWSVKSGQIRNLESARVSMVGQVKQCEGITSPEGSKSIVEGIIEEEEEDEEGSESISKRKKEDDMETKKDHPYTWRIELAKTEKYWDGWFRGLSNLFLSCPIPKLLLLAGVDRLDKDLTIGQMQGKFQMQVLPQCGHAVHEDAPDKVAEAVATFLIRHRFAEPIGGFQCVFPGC
# PAFAH1B2 inh = inhibitors of human PAFAH1B2. P68402. recombinant PAFAH1B2, FP-rhodamine activity probe, fluorescence polarization. inhibition, % at 3.39 µM. actives 1.2% (n = 340,000). AID 492953;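 active = inhibition above the mean of all tested compounds plus 3 SD, cut at about 24% in these data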;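 also: 0% = enzyme with DMSO and 100% = wells lacking PAFAH1B2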
# PAFAH1B3 inh = inhibitors of human PAFAH1B3; Q15102; recombinant PAFAH1B3, FP-rhodamine probe, fluorescence polarization; inhibition, % at 3.39 µM; actives 0.28% (n = 340,000); AID 492972;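 active = inhibition above the screen-wide average of all tested compounds plus 3 SD, cut at about 25% in these data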;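 also: 0% = enzyme with DMSO only and 100% = wells lacking PAFAH1B3 protein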
# Fam108B counter = Fam108B inhibition, counter-screen for RBBP9 inhibitors; recombinant Fam108B, FP-Rh probe fluorescence polarization; inhibition, % at 9.51 µM; actives 0.33% (n = 300,000);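 active = inhibition above the screen mean inhibition plus 3 SD, computed separately per campaign, cut at about 18% in these data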;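 also: inhibitors lower polarization as less probe binds the enzyme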
# * = called active by the depositor; . = not tested or not shown.
SMILES,PAFAH2 inh,pPAFAH inh,PME-1 inh,PAFAH1B2 inh,PAFAH1B3 inh,Fam108B counter
C/C(=N/NC(=O)c1ccncc1)c1ccccc1,-8,2,7,3,1,3
CCOc1ccc(N(CC(=O)NCCSCc2ccccc2)S(=O)(=O)c2ccccc2)cc1,1,28*,-6,3,-3,-6
COc1cccc(CNC(=O)CNS(=O)(=O)c2ccc(Br)s2)c1,2,-7,2,1,5,-3
Cc1cc(C)cc(C(=O)NCCC(=O)N2CCC3(CC2)NCCc2[nH]cnc23)c1,-4,5,-3,-1,9,-6
COc1ccc(Cn2c(=S)[nH]c3ccccc3c2=O)cc1,-6,7,0,4,11,-3
Cc1c(Cc2ccccc2)sc(N)c1C(N)=O,.,28*,5,.,.,7
CCn1cc(C(=O)NCCCN2CC(C)CC(C)C2)c(=O)c2cc(S(=O)(=O)N(C)C3CCCCC3)ccc21 (stereo not drawn),10,5,33*,3,-4,-10
O=C(O)c1ccc(Cn2cnc3scc(-c4ccccc4)c3c2=O)cc1,4,3,-7,26*,16,-7
Cc1ccc(NC(=S)NC(=O)c2ccc(-c3ccc(Cl)cc3)o2)c(O)c1,-7,9,30*,6,3,-7
Nc1nnc(CSCc2ccccc2)s1,5,8,-14,4,2,6
Nc1ccc(C(=O)O)cc1,-3,4,1,5,3,5
O=c1c2ccccc2nc(N/N=C/c2c(O)ccc3ccccc23)n1O,0,34*,34*,3,11,18
COc1ccc(/C=C/C(=O)Nc2cc(C(F)(F)F)ccc2Cl)cc1OC,-7,-3,-7,1,-9,0
O=C(CNC(=O)c1ccc(Br)o1)NNC(=O)COc1ccccc1Cl,1,1,1,-5,3,.
CCCNC(=O)c1ccc2c(=O)c(O)c(C)[nH]c2c1,3,2,5,4,10,3
O=C(CNC(=O)c1ccccc1)N/N=C/c1cc(Br)ccc1O,4,9,0,27*,10,2
CC(OC(=O)c1cc(Br)ccc1O)C(=O)Nc1ccc(S(=O)(=O)N2CCCC2)cc1 (stereo not drawn),-4,26*,0,-2,-3,-18
CCN(c1ccc(OC)cc1)S(=O)(=O)c1nnc(NC(=O)COc2ccccc2)s1,11,15,0,12,5,0
CC1=C/C(=C\c2ccc(Br)o2)C(=O)O1,4,3,-4,-5,-2,3
O=C(COC(=O)C12CC3CC(CC(Br)(C3)C1)C2)Nc1cccc(S(=O)(=O)N2CCOCC2)c1,2,1,.,31*,2,.
C=CCNC(=O)C(=O)Nc1ccc2c(c1)N(S(=O)(=O)c1cccs1)CCC2,-2,6,1,12,2,1
CC12CC3CC(C)(C1)CC(C(=O)NNC(=O)c1ccncc1)(C3)C2,8,3,5,25*,12,-1
Cc1ccc(S(=O)(=O)Oc2cccc([N+](=O)[O-])c2)cc1,1,.,.,25*,-2,.
O=C(COC(=O)CN1C(=O)c2ccccc2C1=O)Nc1ccccc1,5,5,.,5,11,.
Cn1cc(S(=O)(=O)Nc2cccc3ccccc23)c(=O)n(C)c1=O,-3,4,3,-1,9,5
CNC(=O)c1ccsc1NC(=O)C1CCN(S(=O)(=O)c2ccc(Cl)s2)CC1,1,4,9,27*,5,1
O=C(OCC(=O)N1CCN(C(=O)COC(=O)c2ccncc2)CC1)c1ccncc1,-4,27*,-1,-2,-5,-4
O=C(NC1CC1)c1cccc(NC(=O)c2cn3ccccc3n2)c1,-12,-1,5,3,2,.
CCC(=O)Nc1nc(C)c(-c2csc(Nc3ccccn3)n2)s1,17,26*,21,0,9,-12
O=C(N/N=C/c1ccccc1)C1CCCN1C(=O)c1cc([N+](=O)[O-])cc([N+](=O)[O-])c1 (stereo not drawn),-1,.,.,3,3,.

# Source: PubChem BioAssay
